Sampled rows, rich in hits. Any-hit rate of the full collection: about 1.1%.
IDE cell inh: inhibitors of human insulin-degrading enzyme in cells; P14735; HEK cells, FAbetaB cleavage, fluorescence polarization; inhibition, % at 5.59 µM; 0.41% of 320,000 active;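 active = percent inhibition above the average of all tested compounds plus 3 SD, set per screening campaign, cut at about 16% in these data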;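 also: IDE supplied by intact live HEK cells; FP after avidin binding of uncleaved biotin substrate so inhibition keeps polarization high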
HDAC3 inhib: human HDAC3 inhibition; inhibition, % at 8.3 µM; recombinant HDAC3, fluorogenic peptide/trypsin coupled, fluorescence; 0.15% of 320,000 active; in the data active = inhibition above about 26%, passing the limit was not always enough
Target sequence (O15379 whole entry, looked up): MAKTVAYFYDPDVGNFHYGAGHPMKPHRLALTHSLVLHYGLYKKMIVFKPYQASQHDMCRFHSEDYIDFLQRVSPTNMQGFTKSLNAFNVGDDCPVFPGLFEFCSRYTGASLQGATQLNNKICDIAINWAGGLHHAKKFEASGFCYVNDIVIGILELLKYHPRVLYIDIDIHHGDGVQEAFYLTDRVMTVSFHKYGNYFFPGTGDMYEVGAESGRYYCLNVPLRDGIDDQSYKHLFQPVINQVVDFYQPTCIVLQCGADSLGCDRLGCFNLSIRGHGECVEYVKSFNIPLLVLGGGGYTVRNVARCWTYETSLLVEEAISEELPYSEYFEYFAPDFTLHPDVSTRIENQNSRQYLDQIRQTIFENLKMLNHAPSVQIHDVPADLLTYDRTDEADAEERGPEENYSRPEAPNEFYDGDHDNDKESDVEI
IDE act: IDE (human) activation, cell-based; 0.073% of 340,000 active; P14735; HEK cells, FAbeta-B cleavage, fluorescence polarization; 0% vehicle, 100% cell-free pure enzyme wells; activation, % at 5.96 µM;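 active = activation above the mean of all tested compounds plus 3 SD, set per screening campaign, cut at about 17% in these data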
LANA-H2A inh: blocks KSHV LANA binding to histone H2A/H2B. Q9QR71. cell-free LANA-H2A/H2B peptide, fluorescence polarization. inhibition, % (concentration not given with the values). 0.6% of 320,000 active. AID 2629; in the data active = inhibition mostly above about 10%, no sharp cut-off; inactive = mostly below about 6.7%
Numbers stand for hits; 0 = inactive; ? = inconclusive; - = no result shown; + = active, no number.

SMILES | IDE cell inh | HDAC3 inhib | IDE act | LANA-H2A inh
O=C1c2ccccc2C(=O)N1c1ccc(Cl)cc1 | 0 | 0 | - | 0
COc1ccc(OCC(=O)Nc2ccc3nc(C)sc3c2)cc1 | 0 | 0 | 0 | 0
COc1ccc(S(=O)(=O)n2nc(OC(=O)c3ccccc3)cc2N)cc1 | 0 | 53.9 | 0 | 0
Cc1cccc(NC(=O)COC(=O)c2cccs2)c1C | 0 | 0 | 0 | 0
NC(=O)C1CCN(C(=O)Nc2csc3ccccc23)CC1 | 0 | 0 | - | 0
COc1ccc(-c2nsc(C(=O)N(c3ccc(F)cc3)C(C(=O)NC3CCCC3)c3ccc(OC)cc3)c2N)cc1 (stereo not drawn) | 0 | 0 | 0 | 0
Cc1sc2nc(CSCC(=O)Nc3cc(F)ccc3F)[nH]c(=O)c2c1C | 0 | 0 | 0 | 0
CN(CC(=O)Nc1ccccc1Br)C(=O)c1ccc(COc2ccccc2)cc1 | 0 | 0 | 0 | 0
Oc1[nH]c2ccccc2c1N=Nc1ccccc1 | 0 | 0 | 0 | 16
CC(=O)NN1C(=O)/C(=C2/Sc3ccc(Cl)cc3N2C)SC1=S | 0 | 0 | 0 | 0
O=C(CNC(=O)c1ccccc1F)OCc1nc2ccc(Cl)cc2n1CCO | 0 | 0 | 0 | 0
CCOc1ccc(N2C(=O)c3ccc(C(=O)OCC(=O)N(CC)C4CCS(=O)(=O)C4)cc3C2=O)cc1 (stereo not drawn) | 0 | 0 | 0 | 0
O=C(CNC(=O)c1ccccc1)NCC(=O)OCC(=O)c1ccc([N+](=O)[O-])cc1 | 0 | 0 | 0 | 0
CCN1C(=O)S/C(=C/c2c(OCc3ccc(C(=O)O)cc3)ccc3ccccc23)C1=O | 0 | 0 | 0 | 119
O=C(CCS(=O)(=O)c1ccccc1)Nc1cccc2c1C(=O)NC2=O | 0 | 0 | 0 | 0
CCC(C)[C@H]1CNC(=S)N1CCC12CC3CC(CC(C3)C1)C2 (stereo partly drawn) | 0 | 0 | 0 | 16
COc1ccc(NC(=O)C2CCN(S(=O)(=O)c3ccc4c(c3)CC(C)N4C(C)=O)CC2)cc1OC (stereo not drawn) | 0 | ? | 77 | 0
COc1ccc(S(=O)(=O)n2nc(OC(=O)c3ccc(C)cc3)cc2N)cc1 | 0 | 61.4 | 0 | 0
Cc1cc(NC(=O)CN2CCCC2c2nc3ccccc3s2)no1 (stereo not drawn) | 0 | 0 | 0 | 15
CCn1cc(C(=O)NC2CCCCCC2)c(=O)c2ccc(C)nc21 | 0 | 0 | 0 | 0
CCOC(=O)c1c(NC(=O)c2cc3n(n2)C(C(F)(F)F)CC(c2cccs2)N3)sc(C)c1C (stereo not drawn) | 0 | 0 | 0 | 0
OC[C@H]1O[C@@H](O[C@@H]2[C@@H](CO)O[C@@](O)(CO)[C@H]2O)[C@H](O)[C@@H](O)[C@H]1O | 0 | 0 | 0 | 0
COCCN(CCOC)C(=O)c1c[nH]c2ccc(S(=O)(=O)N(C)c3ccc(F)cc3)cc2c1=O | 0 | 0 | 0 | 80
Cc1ccc(S(=O)(=O)Nc2ccc(NC(=O)Nc3cccc(C(F)(F)F)c3)cc2)cc1 | 0 | 31 | 0 | 0
O=C1c2cccc3c(O)ccc(c23)C(=O)N1c1ccc(Cl)cc1 | 0 | 0 | 52 | 23
SMILES | IDE cell inh | HDAC3 inhib | IDE act | LANA-H2A inh
CC(=O)c1ccc(OC(=O)c2ccc(Br)o2)cc1 | 0 | 67 | 0 | 0
CCCc1c(C(=O)OCC)[nH]c2c1C(=O)CCC2 | 0 | 0 | 0 | 36
C[C@@H](NC(=O)[C@@H]1Cc2ccccc2CN1C(=O)OC(C)(C)C)C(=O)NC1CCCCC1 | 0 | 0 | 0 | 0
COc1ccc(Nc2nc3ccccc3c(=O)[nH]2)cc1 | 0 | 0 | 0 | 21
CC(C)CC(COCc1ccc(C(F)(F)F)cc1)N1CCN(C(=O)c2ccc(C(F)(F)F)cc2)CCC1=O (stereo not drawn) | 0 | 39 | 0 | 0
COc1ccc(CNC(=O)[C@@H](NC(=O)C2CCN(S(=O)(=O)c3ccc(C)cc3)CC2)C(C)C)cc1OC | 0 | 0 | 0 | 12
O=C(Nc1ccccc1O)c1ccc2c(c1)C(=O)N(Cc1ccco1)C2=O | - | 41 | 0 | 0
COc1ccc(OC)c(-c2nn(-c3ccccc3)cc2C(=O)N2CCc3ccccc3C2)c1 | 0 | 0 | 0 | +
COc1ccc(NC(=O)c2ccc(-c3ccccc3)cc2)cc1NS(=O)(=O)c1ccc(F)cc1 | 21 | 0 | 0 | 0
Cc1ccccc1/C=C1\Oc2ccccc2C1=O | 0 | 0 | 0 | 57
CCCOc1ncnc2c1[nH]c1ccc(OC)cc12 | 0 | - | 0 | 0
CCc1cc(C(=O)N2CCN(S(=O)(=O)c3ccccc3F)CC2)sc1C | 0 | 0 | 0 | +
CC(=O)Cc1nsc(NC(=O)c2cn(-c3ccccc3)nc2-c2ccc(Br)cc2)n1 | 0 | 0 | 0 | 0

Screens: PubChem BioAssay, several laboratories
